Compounds without any hit were thinned out: in the full panel of roughly 79,000, 15% have a hit. Activity calls are given as the source filed them. No stated cut-off is given here; in the data, active means growth inhibition above about 70%; inactive means the rest.

This assay can be described thus: NCI Yeast Anticancer Drug Screen. Data for the bub3 strain (AID 167). Conditions: S. cerevisiae bub3 mutant strain, at 5.0 µM (retest, dose inferred, filed as 0.5), stronger effect = higher value. A digest of the protocol:
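Screening used yeast with an engineered genetic alteration affecting cell cycle control. Compound-exposed cultures were compared with vehicle cultures, and reduced growth was taken as inhibition.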
Take `CN(C)CC(CN(C)C)C(=O)/C=C/c1ccc(Cl)cc1Cl`: the growth inhibition was -10% (inactive).

In the case of `c1ccc2c(c1)ccn2CCc1c[nH]c2ccccc12`, the growth inhibition is -19% (inactive).

As for `Cc1ccccc1NC(=O)c1c(C)oc2c1C(=O)c1ccccc1C2=O`, the growth inhibition was 17% (inactive).

Consider `CC(C)OC(=O)NNc1c(Cl)cc(Cl)cc1Cl`, for which the growth inhibition is 36% (inactive).

For the compound `COc1ccc2nc3cccc([N+](=O)[O-])c3c(NCCNCCO)c2c1`, the growth inhibition is -31% (inactive).

Consider `COc1ccc2c(c1)CCCC(Br)C2=O` (stereo not given), for which the growth inhibition was -12% (inactive).

Turning to `CCC(OC(C)=O)C1CC(C(C)C)CCC1C` (stereo not given), the growth inhibition was 0% (inactive).

`O=S(=O)(c1cccc(C(F)(F)F)c1)N1c2ccccc2-n2cccc2C1c1cccnc1` (stereo not given): the growth inhibition is 25% (inactive).

For the compound `c1ccc(-c2cc(C3CO3)c3ccccc3n2)cc1` (stereo not given), the growth inhibition was 8% (inactive).

Turning to `COc1ccc(/C=C2\SC(=S)N(/C=C3\C(=O)N(c4ccccc4)N=C3C)C2=O)cc1OC`, the growth inhibition is 5% (inactive).

With `CC1=CC(=C(c2ccc(N)c(C)c2)c2ccc(N)c(C)c2)C=CC1=N`, the growth inhibition is 18% (inactive).

As to `CC(/C=C/c1ccc([N+](=O)[O-])o1)=N/N1CC(CN2CCOCC2)OC1=O` (stereo not given), the growth inhibition was 3% (inactive).

`C=CC(C)(C)N1C(=O)C(C(C)=O)=C(O)C1Cc1c[nH]c2ccccc12` (stereo not given): the growth inhibition was -11% (inactive).

On to `O=C1c2cccc3cccc(c23)C(=O)N1CCNCCN1C(=O)c2cccc3cccc(c23)C1=O`, for which the growth inhibition is 2% (inactive).

For the compound `Cc1ccc([N+](=O)[O-])c2c(NCCC[N+](C)(C)[O-])c3ccccc3nc12`, the growth inhibition was -22% (inactive).

As for `COC(=O)C(Cc1c[nH]c2ccccc12)N1CN(C)c2ccccc2C1=O` (stereo not given), the growth inhibition was 13% (inactive).

For `O=C(/N=N/C(=O)Oc1ccccc1)Oc1ccccc1`, the growth inhibition was 50% (inactive).

As for `COc1cc([C@@H]2c3cc4c(cc3[C@@H](NC(=O)NO)[C@H]3COC(=O)[C@H]23)OCO4)cc(OC)c1O`, the growth inhibition is 3% (inactive).

Consider `CC1(C)CC(=O)C(/C=N/c2nc(-c3ccc(Br)cc3)cs2)=C(O)C1`, for which the growth inhibition is -22% (inactive).

Consider `CCOC(=O)/C(=C/c1cccc(Cl)c1)N(CC)CC`, for which the growth inhibition was 17% (inactive).

Regarding `CC(C)OC(=O)NNc1cccc(Cl)c1`, the growth inhibition was 83% (active).

Take `CCC(=O)C1=C(O)c2cc(OC)ccc2CC1C(=O)OC` (stereo not given): the growth inhibition was 7% (inactive).

As to `O=S(=O)(NC1CCCC(c2ccccc2)C1)c1ccccc1` (stereo not given), the growth inhibition was -8% (inactive).

Take `COc1ccc2nc3cccc([N+](=O)[O-])c3c(NCCCCCC(=O)O)c2c1`: the growth inhibition was 2% (inactive).

Take `CCO/C=C1\SC(=S)N(c2ccc(OCC)cc2)C1=O`: the growth inhibition was 9% (inactive).

On to `COc1cc(OC)c(CSCC(NC(=O)OCC2c3ccccc3-c3ccccc32)C(=O)O)c(OC)c1` (stereo not given), for which the growth inhibition was 3% (inactive).

Regarding `COC(=O)c1ccccc1N=NNc1cccc(SC)c1`, the growth inhibition is 3% (inactive).

As to `CC1=NN(C(=O)c2ccccc2O)C(=O)/C1=C/c1ccco1`, the growth inhibition was 43% (inactive).

Turning to `COc1ccccc1NC(=O)c1ccc(Cl)cc1`, the growth inhibition is -8% (inactive).

Turning to `CC(C)=CCC/C(C)=C/CN1C(=O)C=CC1=O`, the growth inhibition is -24% (inactive).

For `O=C1CSC(c2ccccc2)N1c1ccc(-c2ccc(-n3c(-c4ccccc4)nc4ccccc4c3=O)cc2)cc1` (stereo not given), the growth inhibition is 3% (inactive).

Consider `N#CC1OB(O)c2ccccc21` (stereo not given), for which the growth inhibition is -64% (inactive).

In the case of `O=C(NCCNCCNC(=O)c1cc(-c2ccccc2)nc2ccccc12)c1cc(-c2ccccc2)nc2ccccc12`, the growth inhibition was 2% (inactive).

For the compound `Brc1ccc(B2Nc3ccccc3N2)cc1`, the growth inhibition is 30% (inactive).

As for `CCOP(=O)(OCC)/C(C#N)=C/c1cccc(Oc2ccccc2)c1`, the growth inhibition is 22% (inactive).
